Screening data deposited in PubChem by several laboratories.
E coli Lon inh = inhibitors of E. coli Lon protease; P0A9M0; purified E. coli Lon protease, fluorescence polarization; inhibition, % at 7.94 µM; 360,000 compounds, 0.42% hits; in the data active = inhibition above about 13%, passing the limit was not always enough;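 note: 0% = enzyme with probe and DMSO and 100% = no enzyme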
Target sequence (P0A9M0 whole entry, looked up): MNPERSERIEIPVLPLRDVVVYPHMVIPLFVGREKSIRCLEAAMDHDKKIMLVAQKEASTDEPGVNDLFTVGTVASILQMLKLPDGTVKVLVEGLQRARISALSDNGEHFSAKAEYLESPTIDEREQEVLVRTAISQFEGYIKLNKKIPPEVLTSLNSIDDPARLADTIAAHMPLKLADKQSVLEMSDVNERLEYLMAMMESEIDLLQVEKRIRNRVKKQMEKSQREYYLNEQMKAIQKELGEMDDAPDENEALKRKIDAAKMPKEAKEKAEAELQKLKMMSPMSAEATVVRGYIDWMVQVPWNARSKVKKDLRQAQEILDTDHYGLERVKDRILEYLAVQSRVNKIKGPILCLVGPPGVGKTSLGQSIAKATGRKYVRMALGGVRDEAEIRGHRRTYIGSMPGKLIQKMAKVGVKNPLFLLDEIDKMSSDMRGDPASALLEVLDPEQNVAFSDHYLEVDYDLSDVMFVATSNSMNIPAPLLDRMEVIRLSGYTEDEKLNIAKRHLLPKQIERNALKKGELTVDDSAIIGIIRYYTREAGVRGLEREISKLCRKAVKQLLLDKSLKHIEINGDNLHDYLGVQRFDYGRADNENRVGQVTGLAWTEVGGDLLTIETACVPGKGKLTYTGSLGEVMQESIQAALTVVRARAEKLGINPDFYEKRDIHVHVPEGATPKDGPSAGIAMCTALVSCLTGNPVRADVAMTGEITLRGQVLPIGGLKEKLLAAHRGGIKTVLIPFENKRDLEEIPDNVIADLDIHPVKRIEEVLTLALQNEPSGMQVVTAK
GLD-1 TGE inh = GLD-1-TGE RNA interaction inhibition (C. elegans). Q17339. purified GLD-1 + fluorescein TGE RNA, fluorescence polarization. inhibition, % at 5.96 µM. 320,000 compounds, 0.44% hits. AID 2280;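 active = percent inhibition above a per-plate cutoff, the plate mean of test compounds plus 3 SD, cut at about 30% in these data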;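 note: 0% = DMSO wells with GLD-1 and probe and 100% = wells lacking GLD-1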
EBV gp42 block = blocks Epstein-Barr virus glycoprotein 42 binding; 220,000 compounds, 0.42% hits; AID 1085; Fluorescence polarization binding assay, mP read-out; inhibition, % (tested at 21.74 µM); in the data active = inhibition above about 50%
MEX-5 binding = C. elegans MEX-5 TCR-2 RNA binding activity | Q9XUB2 | MEX-5/FITC-TCR2 RNA binding, fluorescence polarization; hits give low values | activity score (negative = inhibition of binding), % at 10 µM | 300,000 compounds, 0.38% hits | AID 1832;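 active = inhibition past about -25% in most replicates, and total fluorescence under double the plate's negative control median, limit read from the data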;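 note: 0% = DMSO and -100% = 5 µM competing unlabeled TCR2 RNA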
Bcl-xL primary = inhibitors of human Bcl-xL. 320,000 compounds, 0.7% hits. Q07817. inhibition, % at 10.9 µM. AID 2129. GST-Bcl-xL / FITC-Bim BH3 peptide fluorescence polarization;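 active = inhibition above the mean of all tested compounds plus 3 SD, cutoff set per campaign, cut at about 30% in these data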;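 note: 0% = DMSO wells and 100% = unlabeled Bim-BH3 peptide competitor; inhibitors lower millipolarization by displacing the labeled peptide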
MCL1 BIM primary = inhibitors of human MCL1 binding to BIM-BH3 peptide; Q07820; GST-MCL1 / FITC-Bim-BH3 fluorescence polarization; inhibition, % at 10.9 µM; 320,000 compounds, 0.68% hits;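 active = inhibition above the mean inhibition of all tested compounds plus 3 SD, set per campaign, cut at about 40% in these data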;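 note: 0% = DMSO wells and 100% = unlabeled Bim-BH3 peptide control; higher means more loss of mP so more displacement of Bim peptide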
E coli Lon conf = E. coli Lon inhibition confirmation. shares compounds with E coli Lon inh. purified E. coli Lon, fluorescence polarization. inhibition, % at 7.94 µM. 1,400 compounds, 31% hits. AID 602230; in the data active = inhibition above about 16%;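 note: 0% = enzyme with probe and DMSO and 100% = no enzyme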
An asterisk follows results filed as active; i = inactive; nt = no result shown; + = active, no number. Rows were chosen to be rich in hits. Some 1.5% of all compounds tested hit in one or more screens of this group.

SMILES	E coli Lon inh	GLD-1 TGE inh	EBV gp42 block	MEX-5 binding	Bcl-xL primary	MCL1 BIM primary	E coli Lon conf
CCc1sc(C(=O)N2CCCN(C)CC2)cc1Br	1.7	1.3	nt	2.8	2.1	-1.6	nt
O=C1c2ccc3c4c(ccc(c24)C(=O)N1CCCCO)C(=O)N(CCCCO)C3=O	49.8*	nt	41.6	-12.2	nt	nt	50.5*
C[C@H]1C=C(C(=O)NCc2nc3ccccc3[nH]2)O[C@@H](OCCCCO)C1	-9.9	1.2	nt	-0.1	4.9	7.5	nt
COc1ccccc1N1CCN(Cc2ccc(O)c3ncccc23)CC1	15.2*	1.4	-15.4	0.7	0.1	2.4	12.4
COc1ccc(C(O)c2nc(-c3cccc4cccnc34)cs2)cc1 (stereo not given)	-8.1	nt	nt	nt	nt	nt	nt
COc1ccc(CNc2nc3c(c(C(F)(F)F)n2)CCCCC3)cc1	nt	nt	6.6	nt	nt	nt	nt
COc1ccc(C(=O)Nc2ccc(S(=O)(=O)Nc3ncccn3)cc2)cc1OC	21.3*	0.6	-11.0	0.5	0.2	-3.8	8.6
O=C(COc1ccc2ccc(=O)oc2c1)NCc1ccccn1	-8.4	3.3	nt	0.6	-2.5	-1.7	nt
COc1ccc(NC(=O)NS(=O)(=O)c2ccc(C)cc2)cn1	87.5*	nt	nt	-49.8*	nt	nt	28.1*
O=C(N/N=C/c1cccc([N+](=O)[O-])c1)c1nc2ccccc2c(=O)[nH]1	3.0	7.3	-11.2	1.6	3.5	-0.8	nt
O=S(=O)(Nc1cccc(S(=O)(=O)N2CCCC2)c1)c1ccc(Cl)cc1	100.5*	3.4	nt	nt	nt	nt	-3.8
COc1ccc(N2C(=O)C3CCCN3C2c2ccccc2)cc1 (stereo not given)	16.2*	4.0	-9.1	0.1	1.4	4.9	-7.7
COc1c(O)cccc1[C@@H](O)C1CCN(CCc2ccc(F)cc2)CC1	34.7*	58.3*	nt	-28.8*	40.8*	39.6	-0.2
Cc1ccsc1C1Nc2ccc3ncccc3c2C2=C1C(=O)CC(C)(C)C2 (stereo not given)	22.3*	12.5	-17.3	0.8	9.4	8.7	3.5
CCNc1nc2c(c(=O)[nH]c(=O)n2C)n1CC(C)C	1.6	4.1	1.3	1.9	2.4	-2.3	nt
N#CC1=C(N)Oc2ccc3ccc(O)cc3c2C1c1ccsc1 (stereo not given)	+	nt	161.4*	-46.9*	nt	nt	+
CC1(CCC(=O)N2CCCC(N3CCN(c4ccc(F)cc4)CC3)C2)CC1 (stereo not given)	13.2*	2.2	nt	1.0	-1.5	3.3	-6.9
COc1ccc(C(C)=O)cc1CSc1nnc(-c2ccncc2)o1	92.9*	-4.7	nt	3.0	1.5	2.2	-22.1
CCCOc1ccc(-c2csc3nc[nH]c(=O)c23)cc1	11.2	-4.4	nt	-2.1	0.6	2.5	nt
CCCN1CCCc2cc(CN)ccc21	37.5*	45.5*	79.0*	-59.7*	107.7*	127.0*	46.8*
O=C(Cc1ccc(Br)cc1)N1CCN(c2ccccc2O)CC1	24.4*	8.0	2.6	0.5	3.2	-2.7	2.9
CCOC(=O)c1c(C)[nH]c(O)c1C=Nc1ccc(Cl)cc1	-86.5	5.4	-18.1	-6.2	6.7	-4.6	nt
COc1ccccc1-c1nc2n(n1)C(c1ccc(Cl)cc1)C(C(N)=O)=C(C)N2 (stereo not given)	15.5*	3.2	-19.0	2.4	9.1	11.1	-7.6
COc1ccc(C(=O)OCC(=O)Nc2ccc(OC)c(S(=O)(=O)N3CCCCC3)c2)cc1[N+](=O)[O-]	11.7	nt	nt	nt	nt	nt	nt
O=C(NCC(=O)N1CCN(S(=O)(=O)c2ccccc2F)CC1)c1ccc2c(c1)OCO2	5.0	-0.7	nt	0.9	-0.2	0.3	nt
SMILES	E coli Lon inh	GLD-1 TGE inh	EBV gp42 block	MEX-5 binding	Bcl-xL primary	MCL1 BIM primary	E coli Lon conf
Cc1nn(C(C)C(=O)O)c(=O)c2c1sc1ccccc12 (stereo not given)	-2.7	3.1	-20.4	-0.2	3.7	-2.9	nt
CN(C)c1ccccc1-c1cc(NC=O)c2ncc(-c3cccc(C(F)(F)F)c3)n2c1	+	nt	nt	nt	nt	nt	+
CCC1=NN2C(=N)/C(=C\c3cccn3-c3ccc(Cl)cc3)C(=O)N=C2S1	-0.8	0.8	12.3	5.9	2.0	-3.0	nt
NC(=O)COc1ccc(-n2cnnn2)cc1	1.2	-2.5	28.1	-1.2	5.8	30.0	nt
CCCCN(C)CCNC(=O)c1cn(C)c(=O)c2c1c1ccccc1n2C	-1.0	-6.9	nt	-0.3	6.6	8.3	nt
O=C(CC1C(=O)NCCN1Cc1cccc(Oc2ccccc2)c1)NCCn1cccn1 (stereo not given)	-3.2	13.9	-2.8	-2.1	16.3	18.1	nt
O=S(=O)(Nc1cccc(S(=O)(=O)N2CCCCCC2)c1)c1ccccc1	4.0	-2.2	-5.4	0.4	2.7	-3.4	nt
COC(=O)c1ccc(C(=O)N(C)C2CCCN(Cc3ccccc3F)C2)nc1 (stereo not given)	0.6	-10.9	nt	-4.0	-0.6	7.9	nt
Cc1cc(C)c2c(c1)-c1cc(C)nn1C(c1ccc3c(c1)OCO3)N2 (stereo not given)	20.8*	8.3	-3.0	2.0	4.3	4.3	-1.1
COc1cc(/C=N/Nc2cccc3cccnc23)cc(OC)c1O	-0.3	7.1	-14.5	-2.3	23.7	25.0	nt
O=C(CSCC(=O)OCn1nnc2ccccc2c1=O)Nc1ccc(Cl)cc1	17.1*	-3.1	-12.1	0.4	3.9	3.8	8.9
Cn1c(CC(=O)Nc2ccccc2F)nnc1SCC(=O)NC1CCCCC1	-6.1	-8.3	nt	2.1	2.0	2.7	nt
O=[N+]([O-])c1cccnc1-n1cnc2ccccc21	-11.6	5.9	-7.0	-0.8	3.4	5.0	nt
Cc1ccc(N(CC(=O)NC2CCCC2)C(=O)CNC(=O)c2cccs2)cc1C	18.9*	-8.3	nt	0.1	-0.3	-1.3	-15.5
O=C(CNC(=O)c1ccc(Br)o1)NNC(=O)c1ccccc1	96.0*	nt	nt	nt	nt	nt	4.0
c1cc2ccc3ccc(CN4CCOCC4)c4ccc(c1)c2c34	16.8*	10.3	-7.0	-0.1	6.8	5.5	1.7
CCCNS(=O)(=O)c1ccc2c(c1)n(C)c(=O)n2C	16.2*	5.1	-7.4	-0.3	6.4	6.5	-4.5
Cc1ccc(C(=O)NC(=S)NNS(=O)(=O)c2ccc(C)cc2)cc1	19.9	6.4	-8.2	-1.5	-2.1	0.8	nt
O=C(c1ccc(Cl)cc1)N1CCC2CC1c1cc(-c3ccccc3)ccc12 (stereo not given)	15.8*	nt	nt	nt	nt	nt	3.7
CCCN(CC(=O)Nc1cc(C)on1)CC(=O)Nc1ccccc1C	60.3*	5.1	nt	nt	-6.4	-0.3	0.4
Cc1cc2ccccc2n1CCNC(=O)Cc1ccccc1	9.4	16.0	-9.8	-1.1	7.2	7.6	nt
Cc1ccccc1OCCCCCn1ccnc1	8.4	5.0	-0.2	0.9	5.5	10.9	nt
CC(=O)NCCNC(=O)c1cccc(NS(=O)(=O)c2ccc3c(c2)OCCO3)c1	-6.0	7.1	nt	-0.8	1.6	-1.3	nt
Cc1cccc(S(=O)(=O)N2CN(Cc3ccco3)c3nc4ccccc4nc32)c1	59.5*	18.7	-10.2	-3.2	24.7	23.7	-12.7
Fc1ccccc1CNc1nc(NCC2CC2)nc2ccsc12	12.3*	nt	nt	nt	nt	nt	-5.8
CCC/C(C#Cc1cc(OC)cc(OC)c1)=C1/c2ccccc2C(=O)N1c1ccccc1	7.1	2.1	nt	nt	nt	nt	nt
O=c1[nH]cnc2sc3c(c12)CCN(Cc1ccccc1)C3	25.0*	9.6	-1.0	11.0	32.8*	35.3	10.7
